Rows were chosen to be rich in hits. Some 32% of all compounds tested hit in one or more screens of this group.
CYP2C9 inh = blocks human cytochrome P450 2C9. hit rate 20% among 96,000. AID 777. P11712. inhibition, % at 5 µM. CYP2C9 Supersomes, luciferin-H conversion, luminescence;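 active means blocking of liver enzyme CYP2C9 beyond about 50% at 5 µM, limit read from the data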
Target sequence (P11712 whole entry, looked up): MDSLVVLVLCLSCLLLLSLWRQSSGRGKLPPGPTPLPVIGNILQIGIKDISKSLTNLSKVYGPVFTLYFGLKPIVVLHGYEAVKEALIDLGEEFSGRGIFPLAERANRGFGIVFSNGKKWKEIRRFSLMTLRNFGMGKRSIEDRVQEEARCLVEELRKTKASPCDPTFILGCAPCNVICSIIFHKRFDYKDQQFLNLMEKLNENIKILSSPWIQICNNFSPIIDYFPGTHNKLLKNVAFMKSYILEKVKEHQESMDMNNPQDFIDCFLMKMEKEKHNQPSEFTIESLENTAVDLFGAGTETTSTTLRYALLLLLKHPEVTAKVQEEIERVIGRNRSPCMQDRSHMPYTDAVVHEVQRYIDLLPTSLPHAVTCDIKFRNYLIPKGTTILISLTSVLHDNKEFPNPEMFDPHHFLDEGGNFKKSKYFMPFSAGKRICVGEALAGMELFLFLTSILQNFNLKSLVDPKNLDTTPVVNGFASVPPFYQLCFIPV
PostGolgi yeast = growth inhibition of a yeast mutant, post-Golgi transport screen; inhibition, % at 10 µM; post-Golgi transport phenotypic cell assay; hit rate 0.9% among 98,000; AID 739;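 further: yeast cells grown in 1536-well plates; yeast grown about 18 h at 30C before absorbance read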
CYP2C19 inhib = human CYP2C19 inhibition. P33261. CYP2C19 Supersomes, luciferin-H EGE luminescence, 30 min. inhibition, % at 5 µM. hit rate 21% among 96,000. AID 778;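 active means CYP2C19 inhibition above a set limit at 5 µM in the primary screen, cut at about 50% in these data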;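 further: plate controls were negative control wells for no effect and 2.5 mM tranylcypromine positive control for full effect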
PostGolgi ctrl = inhibits growth of the yeast control strain; efflux-deficient yeast background strain, growth absorbance A615, 16 h; inhibition, % at 10 µM; hit rate 5% among 98,000
CYP2C19 act = increases human CYP2C19 enzyme activity; P33261; recombinant CYP2C19, luciferin-H EGE luminescence; stronger effect = higher value; 0 = fully inhibited enzyme, 1 = untreated enzyme; activation factor at 5 µM; 96,000 tested, under 10 active; AID 1025;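 active means activation factor of at least 2 at 5 µM in the primary screen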;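 further: 0 = wells with 2.5 mM tranylcypromine and 1 = vehicle-only wells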
CYP2C9 act = increases human cytochrome P450 2C9 activity; P11712; recombinant CYP2C9, luciferin-H conversion, luminescence; stronger effect = higher value; factor 1 = untreated enzyme, 0 = blocked; activation factor at 5 µM; hit rate 1.4% among 96,000; AID 1024;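 active means activation factor of 2 or more for CYP2C9 at a 5 µM dose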;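 further: 0 = sulfaphenazole-blocked wells and 1 = vehicle-only wells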
* marks the source's active call; other numbers are inactive results; / = no result given. Unless noted, no stated cut-off is given here; in the data, active means inhibition above about 30%; inactive means the rest.

SMILES	CYP2C9 inh	PostGolgi yeast	CYP2C19 inhib	PostGolgi ctrl	CYP2C19 act	CYP2C9 act
CC(CN1CCCCC1)OC(=O)Cc1ccc(Cl)cc1 (configuration not stated)	6	-9	60*	23	0.4	0.9
O=C(Cc1ccccc1)NC1CCN(S(=O)(=O)c2cccc(F)c2)CC1	9	17	73*	1	0.3	0.9
Cc1cc(C(=O)OCC(=O)Nc2nc(-c3ccccc3)cs2)c(C)o1	-4	-6	5	-3	0.9	1
CCCN1CCN(c2ncnc3c2nnn3Cc2ccccc2)CC1	14	20	36	-1	0.6	0.9
Cc1cc(C)n(-c2nc3ccccc3c(=O)n2OCc2ccc(Cl)cc2)n1	26	-4	98*	25	0	0.7
Cc1ccc(-n2nc(C)c3c2OC(N)=C(C#N)C3c2cccs2)cc1 (configuration not stated)	27	-3	7	2	0.9	0.7
Cc1ccc(SCCC(=O)N2CCOCC2)cc1	15	-3	95*	-4	0	0.9
COc1ccccc1OCCn1c(=O)sc2ccccc21	66*	-1	68*	9	0.3	0.3
O=C(Cn1nc(Cc2cccnc2)c2ccccc2c1=O)NCc1ccc(F)cc1	83*	-5	58*	-1	0.4	0.2
O=C(CSc1nnc(CNc2ccc(F)cc2)n1Cc1ccccc1)NCc1ccco1	53*	-2	54*	4	0.5	0.5
O=C(CCN1CCC(c2ccccc2)C1)c1cccs1 (configuration not stated)	25	3	78*	39*	0.2	0.8
COc1cccc(CNS(=O)(=O)c2cccc(S(=O)(=O)N3CCOCC3)c2)c1	37	15	57*	7	0.4	0.6
Cc1cccc(OCC(=O)Nc2ccccc2N2CCCCC2)c1	65*	7	85*	17	0.1	0.3
O=S(=O)(NCc1csc(-c2cccnc2)n1)c1ccc(Cl)s1	62*	4	76*	13	0.2	0.4
O=C(Nc1ccccc1-c1nnc(SCc2ccc(Cl)cc2)o1)c1ccccc1	70*	22	-3	-3	1	0.3
CCOC(=O)N1CCN(c2ccc(O)cc2)CC1	-4	13	-5	1	1	1
C/C(=N\NC(=O)CN1CCOCC1)C(C)(C)C	-9	-3	-8	8	1.1	1.1
CCOc1cc(/C=C2\SC(=S)N(Nc3ccccc3)C2=O)ccc1O	3	9	1	61*	1	1
CC1CCc2c(sc(NC(=O)C(=O)NCc3ccco3)c2C#N)C1 (configuration not stated)	68*	-10	13	19	0.9	0.3
CC1=[N+]([O-])C(C)(C)CC(C)(C)c2ccccc21	14	5	12	30*	0.9	0.9
CCN(CC)S(=O)(=O)c1ccc(Oc2cccc(C(C)=O)c2)nc1	26	-8	51*	1	0.5	0.7
CC(C(=O)N1CCN(C=O)CC1)N1C(=O)c2ccccc2C1=O (configuration not stated)	-15	-2	-14	8	1.1	1.2
COc1ccc(CCN2C(=O)C(O)=C(C(C)=O)C2c2ccccc2OC)cc1OC (configuration not stated)	-24	-2	-15	-1	1.1	1.2
Cc1ccc(S(=O)(=O)N2Cc3ccccc3CC2C(=O)Nc2cc(C)on2)cc1 (configuration not stated)	85*	-7	83*	5	0.2	0.2
CN(C)CC(C)(C)CNC(=O)c1cc(=O)c2ccccc2o1	-12	24	-4	5	1	1.1
SMILES	CYP2C9 inh	PostGolgi yeast	CYP2C19 inhib	PostGolgi ctrl	CYP2C19 act	CYP2C9 act
NC(=O)NC(Cc1ccccc1)c1ccccc1 (configuration not stated)	2	-39	47	6	0.5	1
COCCOC(=O)c1c(C)n(C)c2ccc(OC(=O)c3ccco3)cc12	12	-6	11	10	0.9	0.9
O=C(Nc1ccc2c(c1)OCO2)c1ccc(Cl)nc1	44	0	43	5	0.6	0.6
O=C(NCCN1CCOCC1)N1CCOCC1	30	7	36	13	0.6	0.7
O=C(Nc1nc(-c2ccccc2)cs1)C1c2ccccc2Oc2ccccc21	72*	12	12	-3	0.9	0.3
O=C(O)c1ccc(-c2ccco2)n1Cc1ccccc1	71*	-3	17	11	0.8	0.3
CCOC(=O)Nc1cc(C(=O)OC)ccc1C	20	-9	46	0	0.5	0.8
COc1ccc(-c2c(C)oc3c(CN4CCN(CCO)CC4)c(O)ccc3c2=O)cc1OC	2	-2	-1	5	1	1
Cc1nnc(NC(=O)CCCN2C(=O)c3ccccc3C2=O)s1	10	4	9	15	0.9	0.9
c1ccc(-c2nnc(SCc3nc4ccccc4[nH]3)n2Cc2ccco2)cc1	59*	-5	29	4	0.7	0.4
Cc1ccc(C)c(Cc2c(C)nc3c(C(=O)NCc4ccc5c(c4)OCO5)cnn3c2C)c1	87*	4	43	57*	0.6	0.1
COc1ccc(CC(=O)Nc2cc(C)on2)cc1	2	-2	26	2	0.7	1
Cc1cc(C)c(NC(=O)CCCC(=O)O)c(Cl)c1	-11	-7	0	25	1	1.1
COc1cc(-c2nn3c(-c4ccccn4)nnc3s2)cc(OC)c1OC	28	5	33	4	0.7	0.7
Cc1cc(=O)oc(C)c1C(=O)NCCN1CCOCC1	2	0	16	-3	0.8	1
O=C(Nc1ccccc1)c1ccc(N2CCN(c3ccccc3)CC2)c(S(=O)(=O)N2CCOCC2)c1	76*	6	58*	18	0.4	0.2
c1ccc(-c2ncnc3nc4n(c23)CCC4)cc1	1	23	-2	-9	1	1

Screening data (PubChem)
